Values joined by “and” are separate entries in the source; they are usually repeats but may differ in a detail not shown here. Equal entries are not always repeated. Records with an inconclusive call do not appear. Active and inactive are the calls of the source.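 How the source made its calls, unless noted: active means normalized viability below 100% at a tested concentration; inactive means the rest.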
Key:
[1] = viability loss in pontine glioma line – cell-based, SU-DIPG-XVII, MIPE5.0, CellTiter-Glo, qHTS, dose response (AID 1347060; cut-off not given, nearly all actives have AC50 up to about 26 µM;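 on AC50: cells exposed to compound for 48 hours before viability readout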); conditions: CellTiter-Glo ATP luminescence
[2] = viability loss in pontine glioma line – cell-based, SU-DIPG-XIII, MIPE4.0, CellTiter-Glo, qHTS, dose response (AID 1347061; cut-off not given, nearly all actives have AC50 up to about 37 µM;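 further: cells exposed to compound for 48 hours before readout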); conditions: CellTiter-Glo ATP luminescence
[3] = viability loss in pontine glioma line – cell-based, JHH-DIPG-1, MIPE4.0, CellTiter-Glo, qHTS, dose response (AID 1347062; cut-off not given, nearly all actives have AC50 up to about 27 µM;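 on AC50: cells exposed to compound for two days before readout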); conditions: JHH-DIPG-1 viability, CellTiter-Glo ATP luminescence
[4] = viability loss in pontine glioma line – cell-based, SU-DIPG-IV, MIPE4.0, CellTiter-Glo, qHTS, dose response (AID 1347063; cut-off not given, nearly all actives have AC50 up to about 30 µM;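 further: compound exposure lasted 48 hours before the viability readout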); conditions: CellTiter-Glo ATP luminescence
[5] = viability loss in pontine glioma line – cell-based, SU-DIPG-XIII, MIPE5.0, CellTiter-Glo, qHTS, dose response (AID 1347064; cut-off not given, nearly all actives have AC50 up to about 23 µM;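 on AC50: cells exposed to compound for 48 hours before the viability read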); conditions: CellTiter-Glo ATP luminescence
[6] = viability loss in pontine glioma line – cell-based, SU-DIPG-XXV, MIPE5.0, CellTiter-Glo, qHTS, dose response (AID 1347065; cut-off not given, nearly all actives have AC50 up to about 26 µM;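 further: cells exposed to compound for 48 hours before ATP readout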); conditions: CellTiter-Glo ATP luminescence
[7] = growth inhibition of DIPG cells – cell-based, MIPE4.0 library, CellTiter-Glo luminescence, qHTS (AID 1347066; cut-off not given, nearly all actives have AC50 up to about 30 µM;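 further: cells exposed to compound for 48 hours before readout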); conditions: SU-DIPG-VI viability, CellTiter-Glo ATP luminescence
[8] = JHH-DIPG-1 glioma cell viability, MIPE5.0 library, CellTiter-Glo luminescence, qHTS (AID 1347067; cut-off not given, nearly all actives have AC50 up to about 26 µM;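 further: cells exposed to compound for 48 hours before readout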); conditions: JHH-DIPG-1 glioma viability, CellTiter-Glo ATP luminescence
[9] = growth inhibition of DIPG cells – cell-based, MIPE5.0 library, qHTS (AID 1347068; cut-off not given, nearly all actives have IC50 up to about 30 µM;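 on IC50: cells exposed to compound for 48 hours before viability readout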); conditions: SU-DIPG-XXV viability
[10] = viability loss with induced miR-34 in A549 – imaging, A549 dox-inducible miR-34, nuclei and caspase counts, primary screen (AID 1347080;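 active means compounds whose cell count with miR-34 switched on is under 0.7 times the count with it off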); conditions: A549 miR-34 inducible, Hoechst nuclei count, 48 h
[11] = compounds altering HSF1 focus formation in cells – imaging, Selleck Cancer Library (AID 1347162; in the data active means plate-normalised HSF1 focus index below about 0.46); conditions: human cells, HSF1 nuclear foci imaging, at 10 µM; SSMD: measured here: HSF1 foci SSMD mean; cell count: measured here: cell number; plate-normalised HSF1 focus index: stronger effect = lower value
[12] = MELAS cybrid and Rieske KO viability enhancers – cell-based, MELAS cybrids, Rieske KO mouse fibroblasts, CellTiter-Glo, primary screen (AID 1508586;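 active means mean z-score across replicates of 1.96 or higher in either the MELAS or the Rieske mutant cell line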;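 further: z relative to plate mean and SD of compound and empty wells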); conditions: low glucose
[13] = drug combination growth inhibition, ovarian cancer – cell-based, oncology-focused library, rucaparib conditional, profiling panel (AID 1508598); conditions: patient-derived ovarian cancer cells, CellTiter-Glo viability, 144 h, stronger effect = lower value
[14] = galactose survival enhancers in mitochondrial complex I cybrids – cell-based, galactose medium, ATP luminescence, primary screen (AID 1645843;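 active means z-score of at least 1.8 in each of two replicates, scored against plate mean and spread of sample wells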;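 further: positive z means more ATP and so rescue of galactose-driven cybrid death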); conditions: complex I mutant cybrid cells, 72 h, stronger effect = higher value
[15] = stronger effect = lower value, cell number ratio, induced over uninduced
[16] = measured here: relative caspase fold change +Dox/-Dox
[17] = measured here: total cells with miR-34 induction, stronger effect = lower value
[18] = measured here: total cells without miR-34 induction

COc1cccc2c(NCc3ccccc3)nc(-n3c(N)nc4ccccc43)nc12
active: AC50 [1] 3.72 µM | AC50 [3] 9.35 µM | AC50 [4] 3.32 µM | AC50 [5] 3.32 µM | AC50 [6] 2.63 µM | AC50 [7] 2.64 µM | AC50 [8] 2.95 µM | IC50 [9] 2.95 µM
inactive: outcome [2]

Cn1cc(C[C@@H](N)C(=O)O)c2ccccc21
inactive: outcome [1] | outcome [2] | outcome [3] | outcome [4] | outcome [5] | outcome [6] | outcome [7] | outcome [8] | outcome [9]

C=CCNC1=C2C[C@@H](C)C[C@H](OC)[C@H](O)[C@@H](C)/C=C(\C)[C@H](OC(N)=O)[C@@H](OC)/C=C\C=C(/C)C(=O)NC(=CC1=O)C2=O
1900: cell count [10, 18]
1940: cell count [10, 17]
active: AC50 [1] 1.18 µM | AC50 [2] 1.05 µM | AC50 [3] 2.64 µM | AC50 [4] 0.118 µM | AC50 [6] 7.42 µM | AC50 [7] 14.8 µM | AC50 [8] 0.934 µM | IC50 [9] 10.5 µM
inactive: outcome [5] | fold change [10, 15] 1.02
1.33: fold change [10, 16]

C[C@@]12O[C@@H](C[C@]1(O)CO)n1c3ccccc3c3c4c(c5c6ccccc6n2c5c31)CNC4=O
active: AC50 [1] 2.95 µM | AC50 [2] 4.69 µM | AC50 [3] 2.96 µM | AC50 [4] 8.33 µM | AC50 [5] 1.32 µM | AC50 [6] 0.186 µM | AC50 [7] 8.33 µM | AC50 [8] 1.86 µM | IC50 [9] 2.63 µM

CS(=O)(=O)c1cccc(CNc2nc(Nc3ccc4c(c3)CCC(=O)N4)ncc2C(F)(F)F)c1
0.606 and 1.43: fold change [10, 16]
7540: cell count [11]
-1.44: SSMD [11]
1440 and 2320: cell count [10, 18]
-0.256: z-score ([12]; Rieske KO mouse fibroblast survival, CellTiter-Glo 72 h)
inactive: fold change [10, 15] 0.913 and 0.835 | plate-normalised HSF1 focus index [11] 0.911 | z-score ([12]; MELAS cybrid survival, CellTiter-Glo 48 h, stronger effect = higher value) -0.299 | viability ([13]; at 0.000305 µM, OCI-C5x cells, without rucaparib) 109% | viability ([13]; at 0.000305 µM, OCI-P5x cells, without rucaparib) 101% | viability ([13]; at 0.00122 µM, OCI-C5x cells, with rucaparib 10 µM, 100% = cells with rucaparib alone) 108% | viability ([13]; at 0.00122 µM, OCI-C5x cells, without rucaparib) 114% | viability ([13]; at 0.00122 µM, OCI-P5x cells, without rucaparib) 106% | viability ([13]; at 0.00488 µM, OCI-C5x cells, with rucaparib 10 µM, 100% = cells with rucaparib alone) 113% | viability ([13]; at 0.00488 µM, OCI-C5x cells, without rucaparib) 112% | viability ([13]; at 0.00488 µM, OCI-P5x cells, without rucaparib) 109% | viability ([13]; at 0.0195 µM, OCI-C5x cells, with rucaparib 10 µM, 100% = cells with rucaparib alone) 104% | viability ([13]; at 0.0195 µM, OCI-C5x cells, without rucaparib) 109% | viability ([13]; at 0.0195 µM, OCI-P5x cells, without rucaparib) 108% | viability ([13]; at 0.0781 µM, OCI-C5x cells, with rucaparib 10 µM, 100% = cells with rucaparib alone) 102% | viability ([13]; at 0.0781 µM, OCI-C5x cells, without rucaparib) 109% | viability ([13]; at 0.0781 µM, OCI-P5x cells, without rucaparib) 112% | viability ([13]; at 0.313 µM, OCI-C5x cells, with rucaparib 10 µM, 100% = cells with rucaparib alone) 108% | viability ([13]; at 0.313 µM, OCI-C5x cells, without rucaparib) 116% | viability ([13]; at 0.313 µM, OCI-P5x cells, without rucaparib) 115% | viability ([13]; at 1.25 µM, OCI-C5x cells, with rucaparib 10 µM, 100% = cells with rucaparib alone) 113% | viability ([13]; at 1.25 µM, OCI-C5x cells, without rucaparib) 116% | viability ([13]; at 1.25 µM, OCI-P5x cells, without rucaparib) 107% | z-score [14] -0.545
1320 and 1930: cell count [10, 17]
active: AC50 [1] 6.61 µM | AC50 [2] 18.7 µM | AC50 [3] 16.6 µM | AC50 [4] 18.7 µM | AC50 [5] 8.33 µM | AC50 [6] 4.68 µM | AC50 [7] 16.6 µM | AC50 [8] 2.35 µM | IC50 [9] 8.33 µM | viability ([13]; at 0.000305 µM, OCI-C5x cells, with rucaparib 10 µM, 100% = cells with rucaparib alone) 98.4% | viability ([13]; at 0.000305 µM, OCI-P5x cells, with rucaparib 20 µM, 100% = cells with rucaparib alone) 88.7% | viability ([13]; at 0.00122 µM, OCI-P5x cells, with rucaparib 20 µM, 100% = cells with rucaparib alone) 84.8% | viability ([13]; at 0.00488 µM, OCI-P5x cells, with rucaparib 20 µM, 100% = cells with rucaparib alone) 93.9% | viability ([13]; at 0.0195 µM, OCI-P5x cells, with rucaparib 20 µM, 100% = cells with rucaparib alone) 91.7% | viability ([13]; at 0.0781 µM, OCI-P5x cells, with rucaparib 20 µM, 100% = cells with rucaparib alone) 88% | viability ([13]; at 0.313 µM, OCI-P5x cells, with rucaparib 20 µM, 100% = cells with rucaparib alone) 93.7% | viability ([13]; at 1.25 µM, OCI-P5x cells, with rucaparib 20 µM, 100% = cells with rucaparib alone) 75.9% | viability ([13]; at 5 µM, OCI-C5x cells, with rucaparib 10 µM, 100% = cells with rucaparib alone) 56.8% | viability ([13]; at 5 µM, OCI-C5x cells, without rucaparib) 59.8% | viability ([13]; at 5 µM, OCI-P5x cells, with rucaparib 20 µM, 100% = cells with rucaparib alone) 44.7% | viability ([13]; at 5 µM, OCI-P5x cells, without rucaparib) 74.7%

From PubChem BioAssay
